We go through 5 compounds from PubChem BioAssay.

Inconclusive results are not listed. Active and inactive are the calls of the source. Cut-off read from the data, not from the text of the source, unless noted: active = percent of DMSO control GFP below about 86%; inactive = the rest, inconclusive results apart.

Assay [1] in a line: rapamycin-like changes in RPL19A-GFP expression – cell-based, S. cerevisiae, multiplex flow cytometry, primary screen (AID 1862).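 Note: lower values mimic rapamycin by blocking the RPL19A rise seen in DMSO cells.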 The note with it: S. cerevisiae RPL19A-GFP strain, flow cytometry fluorescence, 3 h; at 10 µM; stronger effect = lower value.
A short description of assay [2]: TOR pathway GLN3 branch reporter MEP2-GFP changes – S. cerevisiae, multiplex flow cytometry, primary screen (AID 1867;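 active = GFP response, as percent of the DMSO control, above the screen-wide mean plus 3 SD, about 139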;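 note: median GFP channel fluorescence of barcode-gated MEP2-GFP cells measured by flow cytometry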). The following applies: S. cerevisiae MEP2-GFP strain, 3 h, at 10 µM, stronger effect = higher value, 100% means same as DMSO wells.
The nature of assay [3]: TOR pathway RTG branch CIT2 reporter changes – S. cerevisiae, GFP fusion, multiplex flow cytometry, primary screen (AID 1870;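 active = percent response above a set limit, the screen-wide mean plus 3 SD, cut at about 130% in these data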;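 note: barcoded CIT2-GFP strain pooled with four other GFP strains with rapamycin as positive control; median GFP fluorescence per well over plate mean of DMSO wells so 100% = DMSO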). The note with it: S. cerevisiae CIT2-GFP expression, 3 h, at 10 µM, stronger effect = higher value.
The nature of assay [4]: TOR pathway LAP4-GFP level changes – S. cerevisiae, multiplex flow cytometry, primary screen (AID 1873;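 active = GFP signal, as percent of the solvent control, above the screen mean plus 3 SD, about 149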). The note with it: S. cerevisiae LAP4-GFP expression, 3 h, at 10 µM, stronger effect = higher value.
The nature of assay [5]: yeast AGP1-GFP level changes, GLN3 branch – cell-based, multiplex flow cytometry, S. cerevisiae, primary screen (AID 1887;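 active = GFP signal above the screen-wide mean plus 3 SD, that is over about 124.5% of the solvent control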;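 note: AGP1-GFP fusion strain of S. cerevisiae within a five-strain barcoded multiplex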). The following applies: 3 h, at 10 µM, stronger effect = higher value.
Assay [6] is described as follows: reduced mouse 2C T cell binding to pMHC/ICAM-1 vesicles – MLPCN validation set, flow cytometry, LFA-1/ICAM-1 modulator project, pilot screen (AID 2523;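 active = response below a set limit, under 55% cells CD8-positive and vesicle-bound, and CD8 cells' 90th-percentile brightness under 279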;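 for vesicle binding response: mean PE anti-B7-1 fluorescence of CD8+ cells relative to row control; 100% = QL9-loaded vesicles with DMSO vehicle in the same plate row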). The note with it: 2C mouse CD8+ T cells, at 7 µM, stronger effect = lower value; double positive events: measured here: CD8+/vesicle+ event percentage.
Assay [7] has as its target Integrin beta-1 (Homo sapiens) + Integrin alpha-4 (Homo sapiens) (UniProt P13612+P05556). The assay is described as follows: alpha4beta1 integrin LIBS antibody binding reduction – U937 cells, HUTS-21 mAb, flow cytometry, validation set, VLA-4 allosteric modulator project, pilot screen (AID 2674;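 active = inhibition above 50%, about 3 SD of the validation set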;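 note: antibody binding induced by the VLA-4 ligand LDV present at three times its Kd; 0% = LDV ligand with antibody and no compound and 100% = antibody without LDV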). The note with it: HUTS-21 LIBS mAb binding, at 6.7 µM, stronger effect = higher value, binding induced by LDV ligand.

Assay [8] is described as follows: calorie-restriction mimetic ROS inhibitors, yeast – validation compound set, pilot screen (AID 2706;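 active = superoxide response below 65% of plate, a cut near 3 SD across the whole screen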;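 note: yeast exposed to compound for one week at 30 degrees C before staining; 100% = mean of all compound wells on the same plate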). The note with it: S. cerevisiae aging, superoxide DHE fluorescence; at 10 µM, stronger effect = lower value.
The target of assay [9] is Beta-adrenergic receptor kinase 1 (Homo sapiens) (UniProt P25098). In words: GRK2 binders displacing RNA aptamer, biochemical, validation, human GRK2, bead flow cytometry (AID 488806;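 active = aptamer binding inhibition above 30%, about 3 SD of noise from non-fluorescent compounds; inactive = inhibition at or below 30%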). The note with it: bead-bound GRK2, FAM-aptamer displacement, at 10 µM, stronger effect = higher value.
Assay [10] concerns the target Beta-2 adrenergic receptor (Homo sapiens) (UniProt P07550). The assay is described as follows: agonist-induced loss of surface beta2AR – cell-based, FAP fluorogen, flow cytometry, validation set, pilot screen (AID 504459;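 active = percent response above 42, roughly 3 SD of non-fluorescent test compounds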;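 note: agonist-driven loss of surface beta2AR via internalization measured by FAP dye flow cytometry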). The following applies: Am2.2-beta2AR cells, at 10 µM, stronger effect = higher value.
The target in assay [11] is AP-2 complex subunit beta (Homo sapiens) (UniProt P63010). In words: beta-arrestin/AP2 interaction blockers – biochemical, validation set, GST-AP2 beads, flow cytometry, pilot screen (AID 504541;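 active = inhibition above 54%, about 3 SD of non-fluorescent compounds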;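 note: AP2 carries R879A mutation and is captured from E. coli lysate; bead-bound FITC arrestin peptide fluorescence measuring arrestin peptide binding to AP2; 0% = DMSO wells and 100% = excess unlabeled arrestin peptide control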). The note with it: FITC arrestin peptide, at 10 µM, stronger effect = higher value, AP2 beta2 appendage fragment, R879A mutant.
Assay [12] can be described thus: cytosolic pH regulators acting via V-ATPase – S. cerevisiae, pHLuorin, HTS validation (AID 504600; in the data active = response above about 15%;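 note: plate controls were DMSO for no effect and reference compound for full effect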). The note with it: V-ATPase proton transport, at 10 µM, stronger effect = higher value.
The test system of assay [13] is anti-desmoglein-3 scFv antibody binding to human DSG3. The assay is described as follows: blockers of pathogenic pemphigus antibody–desmoglein-3 binding – biochemical, validation compound set, bead-based, flow cytometry, pilot screen (AID 588368;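 active = binding below the plate cutoff, the plate median minus 3 SD, with a reading above zero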;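 note: signal is the median channel fluorescence of bead-bound GFP antibody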). The note with it: Protein G beads, DSG3-Fc, scFv-GFP binding, at 10 µM, stronger effect = lower value.
The target in assay [14] is ATP-binding cassette sub-family B member 6 (Homo sapiens) (UniProt Q9NP58). The assay is described as follows: blockers of ABCB6-driven porphyrin uptake – K562-ABCB6 cells, flow cytometry, validation set, pilot screen (AID 588550;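 active = inhibition above the screen-wide mean plus 3 SD, about 51%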;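 note: 0% = DMSO wells and 100% = benzethonium chloride 70 µM positive control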). The following applies: K562-ABCB6 porphyrin accumulation, 1 h, at 10 µM, stronger effect = higher value.
A short description of assay [15]: AML differentiation inducers, ER-HoxA9 marrow cells – cell-based, GFP/MAC1 double positive, flow cytometry, validation set, primary screen (AID 588685;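 active = differentiation response of at least 50%, scaled between solvent and reference control, from cells with both markers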;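 note: compound exposure lasts four days before antibody staining and flow analysis; 0% = DMSO wells and 100% = 5 µM fulvestrant positive control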). The following applies: stronger effect = higher value, normalized: vehicle 0, fulvestrant 100.
The nature of assay [16]: Nile Red efflux blockade in pump-expressing yeast – validation compound set, multiplex, phenotypic, pilot screen (AID 588506;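 active = efflux inhibition above 0.42, the validation set average plus 4 SD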;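 note: Nile Red retained in cells so higher fluorescence means more efflux inhibition; 0 = negative control wells and 1 = enniatin B 25 µM full block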). The note with it: S. cerevisiae pump-expressing triplex, Nile Red efflux flow cytometry; at 10 µM; stronger effect = higher value; the pumps come from Candida albicans.

Sequence of AP-2 complex subunit beta (Homo sapiens) (P63010 whole entry, looked up, the tested form may be a part, one chain of several): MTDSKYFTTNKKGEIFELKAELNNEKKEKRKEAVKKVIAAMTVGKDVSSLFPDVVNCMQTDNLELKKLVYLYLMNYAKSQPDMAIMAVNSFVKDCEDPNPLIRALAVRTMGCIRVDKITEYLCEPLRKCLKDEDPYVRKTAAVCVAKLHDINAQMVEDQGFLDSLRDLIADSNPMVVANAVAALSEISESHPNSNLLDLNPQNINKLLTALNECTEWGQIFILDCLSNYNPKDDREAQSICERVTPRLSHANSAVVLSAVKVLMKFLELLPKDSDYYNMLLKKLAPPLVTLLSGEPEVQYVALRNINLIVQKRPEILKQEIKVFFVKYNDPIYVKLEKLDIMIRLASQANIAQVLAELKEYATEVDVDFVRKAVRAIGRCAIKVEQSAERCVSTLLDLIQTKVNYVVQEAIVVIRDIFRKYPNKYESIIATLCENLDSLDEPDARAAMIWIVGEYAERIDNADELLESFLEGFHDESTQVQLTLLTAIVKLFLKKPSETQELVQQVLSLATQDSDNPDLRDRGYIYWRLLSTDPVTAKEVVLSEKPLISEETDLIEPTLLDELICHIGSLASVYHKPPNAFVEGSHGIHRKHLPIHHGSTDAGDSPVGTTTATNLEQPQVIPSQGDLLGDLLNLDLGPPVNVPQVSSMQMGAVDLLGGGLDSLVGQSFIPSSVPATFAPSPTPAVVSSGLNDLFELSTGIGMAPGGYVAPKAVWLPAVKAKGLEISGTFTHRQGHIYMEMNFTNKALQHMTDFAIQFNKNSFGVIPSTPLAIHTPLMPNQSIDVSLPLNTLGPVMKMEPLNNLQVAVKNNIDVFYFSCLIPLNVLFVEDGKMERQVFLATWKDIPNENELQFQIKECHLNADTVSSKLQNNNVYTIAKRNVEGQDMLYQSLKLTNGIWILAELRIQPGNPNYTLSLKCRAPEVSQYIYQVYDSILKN
Sequence of Integrin beta-1 (Homo sapiens) + Integrin alpha-4 (Homo sapiens) (P05556 whole entry, looked up): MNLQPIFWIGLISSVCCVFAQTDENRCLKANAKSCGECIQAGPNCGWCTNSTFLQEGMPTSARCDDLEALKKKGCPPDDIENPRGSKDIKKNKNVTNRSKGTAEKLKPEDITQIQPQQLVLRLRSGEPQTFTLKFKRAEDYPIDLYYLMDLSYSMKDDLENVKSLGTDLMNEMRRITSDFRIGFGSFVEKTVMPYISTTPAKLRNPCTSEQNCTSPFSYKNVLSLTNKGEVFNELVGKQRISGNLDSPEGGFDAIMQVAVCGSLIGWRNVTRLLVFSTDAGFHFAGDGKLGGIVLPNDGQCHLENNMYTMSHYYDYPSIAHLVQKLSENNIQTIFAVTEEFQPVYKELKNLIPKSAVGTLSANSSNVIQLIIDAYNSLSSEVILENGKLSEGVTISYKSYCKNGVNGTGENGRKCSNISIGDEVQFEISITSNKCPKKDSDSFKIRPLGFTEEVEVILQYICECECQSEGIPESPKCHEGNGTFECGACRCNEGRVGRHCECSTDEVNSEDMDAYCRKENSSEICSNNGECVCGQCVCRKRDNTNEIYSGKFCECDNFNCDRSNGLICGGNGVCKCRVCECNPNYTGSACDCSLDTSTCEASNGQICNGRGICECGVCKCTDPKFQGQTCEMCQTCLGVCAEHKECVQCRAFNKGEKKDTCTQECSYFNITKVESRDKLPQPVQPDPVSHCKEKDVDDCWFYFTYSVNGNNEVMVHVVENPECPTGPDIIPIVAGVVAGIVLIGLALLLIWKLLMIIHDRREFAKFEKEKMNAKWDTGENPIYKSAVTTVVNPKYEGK
Sequence of Integrin beta-1 (Homo sapiens) + Integrin alpha-4 (Homo sapiens) (P13612 whole entry, looked up): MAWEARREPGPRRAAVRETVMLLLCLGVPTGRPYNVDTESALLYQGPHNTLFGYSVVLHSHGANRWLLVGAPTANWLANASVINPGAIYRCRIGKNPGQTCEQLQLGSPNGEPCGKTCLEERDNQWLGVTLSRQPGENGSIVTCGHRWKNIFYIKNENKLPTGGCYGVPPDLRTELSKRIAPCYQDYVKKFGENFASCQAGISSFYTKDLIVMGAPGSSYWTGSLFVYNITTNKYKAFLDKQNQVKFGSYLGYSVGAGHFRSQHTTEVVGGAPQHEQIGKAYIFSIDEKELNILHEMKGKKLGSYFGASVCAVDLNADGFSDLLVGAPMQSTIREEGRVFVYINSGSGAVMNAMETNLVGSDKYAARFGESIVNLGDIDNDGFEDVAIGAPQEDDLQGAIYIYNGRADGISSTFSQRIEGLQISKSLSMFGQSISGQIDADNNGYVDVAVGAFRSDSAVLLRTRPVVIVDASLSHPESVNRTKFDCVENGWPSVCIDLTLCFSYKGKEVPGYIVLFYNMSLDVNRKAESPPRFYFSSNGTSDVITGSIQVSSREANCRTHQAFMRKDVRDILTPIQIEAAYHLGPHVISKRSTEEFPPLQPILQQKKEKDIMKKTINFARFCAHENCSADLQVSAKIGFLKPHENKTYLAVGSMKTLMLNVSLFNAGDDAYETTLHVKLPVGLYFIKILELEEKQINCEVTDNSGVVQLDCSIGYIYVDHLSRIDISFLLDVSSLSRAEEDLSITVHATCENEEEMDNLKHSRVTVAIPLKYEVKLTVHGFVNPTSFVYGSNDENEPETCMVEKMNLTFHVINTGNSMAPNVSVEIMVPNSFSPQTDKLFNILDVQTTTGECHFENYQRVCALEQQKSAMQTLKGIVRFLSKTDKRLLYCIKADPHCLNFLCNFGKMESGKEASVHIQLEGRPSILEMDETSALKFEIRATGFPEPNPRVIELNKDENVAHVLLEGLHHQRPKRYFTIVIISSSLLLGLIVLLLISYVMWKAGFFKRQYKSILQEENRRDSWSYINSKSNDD
Sequence of ATP-binding cassette sub-family B member 6 (Homo sapiens) (Q9NP58 whole entry, looked up): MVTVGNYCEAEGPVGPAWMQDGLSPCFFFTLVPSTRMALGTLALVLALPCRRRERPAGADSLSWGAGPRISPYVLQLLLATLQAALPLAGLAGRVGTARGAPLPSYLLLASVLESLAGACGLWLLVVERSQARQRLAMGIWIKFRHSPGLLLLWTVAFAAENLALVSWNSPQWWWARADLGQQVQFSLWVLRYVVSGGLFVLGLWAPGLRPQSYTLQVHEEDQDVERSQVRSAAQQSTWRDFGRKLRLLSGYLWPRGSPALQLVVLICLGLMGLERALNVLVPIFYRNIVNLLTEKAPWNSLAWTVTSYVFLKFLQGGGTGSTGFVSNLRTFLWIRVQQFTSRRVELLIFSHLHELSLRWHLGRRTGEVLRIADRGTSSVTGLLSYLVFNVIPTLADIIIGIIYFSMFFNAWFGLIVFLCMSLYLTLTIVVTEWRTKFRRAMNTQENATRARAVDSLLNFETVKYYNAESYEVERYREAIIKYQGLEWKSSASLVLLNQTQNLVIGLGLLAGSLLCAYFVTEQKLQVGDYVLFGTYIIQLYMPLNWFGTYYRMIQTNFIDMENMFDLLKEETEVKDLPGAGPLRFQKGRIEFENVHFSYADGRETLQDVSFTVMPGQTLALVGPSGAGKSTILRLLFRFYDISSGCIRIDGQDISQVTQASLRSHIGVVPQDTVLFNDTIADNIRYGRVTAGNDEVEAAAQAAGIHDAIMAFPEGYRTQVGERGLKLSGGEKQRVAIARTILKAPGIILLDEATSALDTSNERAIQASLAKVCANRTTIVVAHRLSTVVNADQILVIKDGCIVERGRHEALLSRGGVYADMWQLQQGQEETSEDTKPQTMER
Sequence of Beta-adrenergic receptor kinase 1 (Homo sapiens) (P25098 whole entry, looked up): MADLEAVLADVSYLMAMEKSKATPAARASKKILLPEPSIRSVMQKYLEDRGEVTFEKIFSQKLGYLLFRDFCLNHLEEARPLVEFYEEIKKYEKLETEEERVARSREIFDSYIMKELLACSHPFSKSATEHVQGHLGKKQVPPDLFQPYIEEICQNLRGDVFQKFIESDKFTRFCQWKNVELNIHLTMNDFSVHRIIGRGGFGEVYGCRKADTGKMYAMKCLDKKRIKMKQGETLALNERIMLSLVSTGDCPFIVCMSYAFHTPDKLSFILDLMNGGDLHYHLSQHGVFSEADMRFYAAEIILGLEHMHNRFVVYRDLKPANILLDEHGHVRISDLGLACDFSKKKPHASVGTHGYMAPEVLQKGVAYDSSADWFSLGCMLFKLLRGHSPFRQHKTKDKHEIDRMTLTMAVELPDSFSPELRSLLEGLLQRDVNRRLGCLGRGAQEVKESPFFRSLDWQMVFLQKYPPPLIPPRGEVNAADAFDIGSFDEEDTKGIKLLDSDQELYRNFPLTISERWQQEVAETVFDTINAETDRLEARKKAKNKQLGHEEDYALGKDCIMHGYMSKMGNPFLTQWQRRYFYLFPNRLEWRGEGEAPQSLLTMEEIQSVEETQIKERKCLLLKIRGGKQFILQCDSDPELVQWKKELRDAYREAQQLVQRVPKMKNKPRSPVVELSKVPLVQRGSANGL
Sequence of Beta-2 adrenergic receptor (Homo sapiens) (P07550 whole entry, looked up): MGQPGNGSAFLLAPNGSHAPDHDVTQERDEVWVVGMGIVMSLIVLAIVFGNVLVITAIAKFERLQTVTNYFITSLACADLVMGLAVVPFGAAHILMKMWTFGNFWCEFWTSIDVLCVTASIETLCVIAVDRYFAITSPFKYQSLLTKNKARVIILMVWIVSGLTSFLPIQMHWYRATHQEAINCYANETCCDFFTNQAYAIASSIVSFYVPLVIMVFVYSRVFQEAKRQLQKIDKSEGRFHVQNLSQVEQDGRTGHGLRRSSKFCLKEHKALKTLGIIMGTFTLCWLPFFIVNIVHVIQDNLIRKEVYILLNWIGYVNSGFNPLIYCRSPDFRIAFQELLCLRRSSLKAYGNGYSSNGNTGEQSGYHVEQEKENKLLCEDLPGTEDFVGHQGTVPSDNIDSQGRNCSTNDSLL

In the case of `O=c1ccn([C@@H]2O[C@H](CO)[C@@H](O)[C@H]2O)c(=O)[nH]1`, the percent of DMSO control GFP in assay [1] was 102% (inactive). The GFP response vs DMSO in assay [2] was 102% (inactive); in [4], 98.3% (inactive). In addition, in assay [3], the percent response of DMSO control was 93.8% (inactive). For the same compound, in assay [5], the GFP response, % of DMSO is 109% (inactive). Further, the double positive events in assay [6] was determined as 63.9%. For the same compound, in assay [6], the vesicle binding response is 124% (inactive). Besides, the inhibition was 11.7% (inactive) in assay [7], 10.2% (inactive) in assay [11] and 1% (inactive) in assay [14]. Moreover, the superoxide response (% of plate) in [8] was 99.8% (inactive). Further, the aptamer binding inhibition in [9] was 3% (inactive). The response was -22.4% (inactive) in [10] and 1.83% (inactive) in assay [12]. For the same compound, the binding (% of control) in assay [13] was 102% (inactive). Further, the differentiation response in assay [15] is 24.6% (inactive).
As for `Cn1c(=O)oc2cc(S(=O)(=O)N3CCc4ccccc4C3)ccc21`, the percent of DMSO control GFP in assay [1] was 101% (inactive). The GFP response vs DMSO in assay [2] was 98.9% (inactive); in assay [4], 89.3% (inactive). The percent response of DMSO control in assay [3] was 102% (inactive). Also, the GFP response, % of DMSO in assay [5] was 97.8% (inactive). Moreover, the double positive events in assay [6] amounted to 58.4%. Further, in assay [6], the vesicle binding response was 165% (inactive). Moreover, the inhibition in assay [7] is 15.6% (inactive); in assay [11], 7.43% (inactive); in [14] it was 10% (inactive). Besides, the superoxide response (% of plate) in [8] was 95.2% (inactive). The aptamer binding inhibition in [9] is 2% (inactive). The response in [12] was 2.89% (inactive). In addition, the binding (% of control) in assay [13] was 98.3% (inactive). In addition, in [16], the efflux inhibition (fraction of control) is -0.05 (inactive). Also, in assay [15], the differentiation response is 9.49% (inactive).
With `Cn1c(=O)c2c(ncn2Cc2ccccc2)n(C)c1=O`, the percent of DMSO control GFP in [1] is 100% (inactive). Besides, the GFP response vs DMSO was 105% (inactive) in assay [2] and 103% (inactive) in assay [4]. The percent response of DMSO control in assay [3] was 88.6% (inactive). Moreover, the GFP response, % of DMSO in [5] was 109% (inactive). This compound also came in with a double positive events in assay [6] of 65.2%. Besides, in assay [6], the vesicle binding response was 182% (inactive). The figures for the inhibition in [7] and in assay [14] were -1.97% (inactive) and 6% (inactive), respectively. Further, in [8], the superoxide response (% of plate) was 96.4% (inactive). In addition, the aptamer binding inhibition in assay [9] is 0% (inactive). The response in assay [10] was -23% (inactive); in assay [12], -0.4% (inactive). Also, the binding (% of control) in assay [13] was 104% (inactive). The efflux inhibition (fraction of control) in [16] is 0 (inactive). Besides, the differentiation response in [15] is -16.8% (inactive).
`COc1ccc2nc(NC(=O)Nc3ccccc3)sc2c1`: in assay [1], the percent of DMSO control GFP was 105% (inactive). Besides, the GFP response vs DMSO in [2] was 96.9% (inactive); in assay [4], 89.3% (inactive). In assay [3], the percent response of DMSO control is 111% (inactive). Also, the GFP response, % of DMSO in [5] was 96% (inactive). Besides, the double positive events in [6] turned out to be 50.6%. The vesicle binding response in assay [6] is 173% (inactive). Moreover, the inhibition in assay [7] was 10% (inactive); in [11], 0.98% (inactive); in assay [14], 1% (inactive). For the same compound, the superoxide response (% of plate) in assay [8] was 92.7% (inactive). Further, in [9], the aptamer binding inhibition was -1% (inactive). Besides, the response in [12] is 70.8% (active). In addition, the binding (% of control) in assay [13] was 95.7% (inactive). In addition, in assay [16], the efflux inhibition (fraction of control) is -0.47 (inactive). For the same compound, in assay [15], the differentiation response was -22.8% (inactive).
In the case of `c1cc2c(cc1C1CCCCC1)c1c3n2CCN=C3CCC1`, the percent of DMSO control GFP in assay [1] is 98.1% (inactive). In addition, the results for the GFP response vs DMSO in assay [2] and in [4] were 107% (inactive) and 99.4% (inactive), respectively. Besides, the percent response of DMSO control in assay [3] is 99.8% (inactive). For the same compound, in assay [5], the GFP response, % of DMSO was 93.1% (inactive). This compound had a double positive events in assay [6] of 57.1%. In addition, in assay [6], the vesicle binding response is 224% (inactive). Also, the inhibition in assay [7] is -9.57% (inactive); in [11] it was -7.03% (inactive); in assay [14] it was -1% (inactive). The superoxide response (% of plate) in assay [8] is 98.8% (inactive). Also, the aptamer binding inhibition in assay [9] is -9% (inactive). Besides, the response in [12] is -0.63% (inactive). Further, the binding (% of control) in assay [13] was 114% (inactive). Further, the efflux inhibition (fraction of control) in [16] was 0.03 (inactive). For the same compound, the differentiation response in assay [15] is -9.89% (inactive).
